Assay results: PubChem BioAssay AID504652 (National Center for Advancing Translational Sciences (NCATS), 2011)
About 11,000 (3.1%) of roughly 360,000 compounds were called active. Rule as the data show it: active = activity change below about -30%; inactive = the rest. The full list was thinned out, with actives kept by preference.

The compounds below were run against D(1A) dopamine receptor (Homo sapiens) (UniProt P21728) (assay: Antagonist of Human D 1 Dopamine Receptor: qHTS). Settings: HEK293 TREx D1 cells, calcium flux, dopamine EC80; at 10 µM; hits give low values.
Procedure, shortened: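 After overnight tetracycline induction at 30 C, force-coupled D1 HEK293 cells took up a no-wash calcium dye at room temperature. Compounds were added and monitored 180 s, and the response to EC80 dopamine was then recorded.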
% is scaled to controls: 0 for no effect and ±100 for the full control effect.

Chain of D(1A) dopamine receptor (Homo sapiens) (P21728 whole entry, looked up): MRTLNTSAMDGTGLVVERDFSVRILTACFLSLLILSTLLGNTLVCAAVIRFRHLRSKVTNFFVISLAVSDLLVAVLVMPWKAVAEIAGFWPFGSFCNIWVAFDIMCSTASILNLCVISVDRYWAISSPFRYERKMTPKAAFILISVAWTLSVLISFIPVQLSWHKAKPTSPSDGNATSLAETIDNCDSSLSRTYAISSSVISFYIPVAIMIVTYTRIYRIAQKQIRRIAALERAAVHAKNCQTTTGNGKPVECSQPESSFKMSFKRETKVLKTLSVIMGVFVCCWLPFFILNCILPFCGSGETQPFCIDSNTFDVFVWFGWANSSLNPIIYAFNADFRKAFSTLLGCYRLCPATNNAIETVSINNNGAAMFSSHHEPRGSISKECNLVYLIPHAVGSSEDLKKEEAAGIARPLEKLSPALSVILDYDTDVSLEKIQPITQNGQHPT

Activity change, negative = inhibition, inactive:
CN(C)S(=O)(=O)c1cccc(NC(=O)Cc2ccsc2)c1 -5.36%
CSc1ccc(CCNC(=O)C2CCN(c3nnc(-n4cccc4)s3)CC2)cc1 11.1%
COc1cc(C2c3c(oc4ccccc4c3=O)C(=O)N2c2nc(C)c(C)s2)ccc1O (stereo not drawn) 6.01%
COc1cccc(NC(=O)N(Cc2cn(C)c3ccccc23)C2CCCCCC2)c1 17.7%
O=S(=O)(c1ccc(Br)cc1)c1nnn2c1nc(N1CCOCC1)c1sccc12 0.25%
CCOc1ccc(NC(=O)c2c(NC(=O)Cc3ccccc3)sc3c2CCC(C)C3)cc1 (stereo not drawn) 11.2%
COc1ccc(C(=O)Nc2nonc2-c2ccc(OC)c(OC)c2)cc1Cl 0.206%
Cc1ccc(NC(=O)c2ccc(CN3CC(=O)N4CCCCC4C3=O)cc2)c(Cl)c1 (stereo not drawn) 1.45%
CCc1ccc(NC(=O)CCS(=O)(=O)c2cc3c(cc2Cl)NC(=O)CO3)cc1 -16.7%
CCc1ccc(S(=O)(=O)c2nnn3c2nc(NCc2ccccc2OC)c2cc(Cl)ccc23)cc1 2.93%
COc1ccc(CCNC(=O)c2ccc(CSCc3ccc(C)cc3)o2)cc1OC -24.7%
CC(C)N(Cc1ccccc1)C(=S)Nc1ccc(OC(F)F)cc1 -4.75%
CCN(CC)c1ccc(NC(=O)CN2CCN(CC(=O)Nc3ccc(Cl)cc3)CC2)cc1 7.6%
O=C(O)c1cc(S(=O)(=O)N(Cc2ccccc2)c2ccccc2)ccc1Cl 11.6%
CCOc1cc(-c2noc(CCCC(=O)NC3CCCCC3)n2)ccc1OC -2.32%
O=C(NCc1ccc2c(c1)CCN2C(=O)c1ccccc1)Nc1cc(F)ccc1F 1.84%
O=C(CSc1ncn[nH]1)Nc1ccnc2ccccc12 -18.5%
CCCCOc1ccc(C(=O)Nc2cccc(-c3nc4ccccc4o3)c2C)cc1 -0.438%
COc1ccc(OC)c(NC(=O)CSc2nc3ccccc3nc2N2CCCCC2)c1 -1.47%
CCOc1ccc(NC(=O)CCC(=O)N2CC(C)Oc3ccc(C)cc32)cc1 (stereo not drawn) -0.916%
COc1ccccc1CNC(=O)C1CCN(c2nc3ccccc3o2)CC1 15.4%
COc1ccc(NC(=O)CSc2nnc(-c3cccs3)n2Cc2ccco2)cc1OC 8.42%
c1ccc(-c2ccccc2OCCN2CCCCC2)cc1 8.41%
CCOC(=O)N1CCc2c(sc(NCc3cccc(F)c3)c2C(=O)Nc2ccccc2OCC)C1 -17.6%
CCOc1ccccc1Nc1ccc(C(=O)O)cc1[N+](=O)[O-] -11.5%
Clc1ccc(-c2cc(COc3ccccc3)no2)cc1Cl 1.76%
CCN(CC(=O)NCc1cccs1)C(=O)c1ccc(OC)c(S(=O)(=O)N2CCOCC2)c1 2.75%
CCOC(=O)C(=CNNc1ccsc1C(=O)OC)C(=O)OCC 12.1%
COC(=O)c1ccc(NC(=O)CCc2c(C)nn(-c3ccc(N4CCCC4)nn3)c2C)cc1 -3.84%
COc1ccc(OC)c(-n2nnc(-c3nc(-c4cc(OC)c(OC)c(OC)c4)no3)c2C)c1 -6.72%
Cc1ccc(C)c(N2C(=O)N(Cc3c(F)cccc3Cl)c3ccccc3S2(=O)=O)c1 -19.3%
CC(C)(CCl)C(=O)Nc1ccc(Sc2ccc(F)cc2)cc1 -27.2%
COc1cc(OC)cc(C(=O)NCCSCc2ccco2)c1 4.54%
CCc1cc2c(cc3c(=O)n(CC(=O)N4CCN(c5cc(Cl)ccc5C)CC4)nc(CC)n32)s1 -29.5%
Cn1c(=O)sc2cc(NS(=O)(=O)c3ccc(C(C)(C)C)cc3)ccc21 6.14%
COc1cc(C(=O)N2CCN(C/C=C/c3ccccc3)CC2)cc(OC)c1C 6.67%
COc1ccc(CNC(=O)c2cc3c(s2)-c2ccccc2OC3)cc1 -24.1%
Cc1ccccc1CS(=O)(=O)CC1Nc2ccc(C(=O)NCc3ccc(Cl)cc3)cc2NC1=O (stereo not drawn) -8.08%
COc1ccc(N2CCN(C(=O)c3c(C)oc4nc(C)nc(N5CCCC5)c34)CC2)cc1 -1.85%
Cc1cc(/C=C(/C#N)C(=O)Nc2ccc(Cl)cc2)c(C)n1-c1cccnc1 -14.3%
Cc1ccc(C2CC(c3cccc(C)c3)n3nc(N)nc3N2)cc1 (stereo not drawn) 9.87%
O=C(NCc1ccccc1)C1CCN(S(=O)(=O)c2ccc3[nH]c(=O)ccc3c2)CC1 16.6%
CCOc1ccc(N(CC)C(=O)C2CCN(S(=O)(=O)c3cccc4nonc34)CC2)cc1 -22%
CCOc1ccc(NC(=O)c2cnn(-c3ccccc3)c2-n2cccc2)cc1 -0.471%
Cc1cccc(NC(=S)NCCc2ccc(Cl)cc2)c1C -8.27%
O=C(Nc1nnc(C2CC2)s1)c1ccccn1 -8.58%
COc1ccc(-n2c(=O)c3ccccc3n(Cc3ccccc3Cl)c2=O)cc1 -11.1%
O=C(CSc1nnc(Nc2ccccc2F)s1)NC1CCCC1 -3.18%
Cc1ccc(Cl)cc1NC(=O)/C(C#N)=C\c1cn(Cc2ccc(F)cc2)c2ccccc12 -3.88%
Cc1ccc(-c2cc(C(=O)NCc3cn(C)nc3C)c3cc(Br)ccc3n2)cc1 -1.17%
Cn1ccnc1SCC(=O)Nc1ccc2c(c1)OCCO2 7.91%
N#CC(C(=O)c1ccc(S(=O)(=O)N2CCCCCC2)cc1)c1nc2ccccc2[nH]1 (stereo not drawn) -22.2%
O=C(CN1CCc2ccccc2C1)Nc1cccc(S(=O)(=O)N2CCOCC2)c1 27.4%
Cn1ccc2cc(S(=O)(=O)N3CCCC(C(=O)NCc4ccccc4F)C3)ccc21 (stereo not drawn) -17.1%
CCOc1ccccc1CNC(=O)Nc1cn(CC(C)C)c(=O)c2ccccc12 -9.18%
Cc1ccc(CN(C(=O)c2ccccc2[N+](=O)[O-])c2ccccn2)cc1 -7.2%
COCCCn1c(Cc2csc(Nc3cccc(Cl)c3)n2)nnc1SCC(=O)OC1CCCCC1 12.9%
CO/N=C/c1ccc(N2CCN(C(=O)c3cccc(Cl)c3)CC2)c([N+](=O)[O-])c1 -27.5%
COC(=O)/C=C\C(=O)Nc1cccc([N+](=O)[O-])c1 16.7%
Cc1ccc2oc3c(c(=O)c2c1)C(c1ccc([N+](=O)[O-])cc1)N(CCCN1CCOCC1)C3=O (stereo not drawn) -8.02%
CCCCCn1c(=O)[nH]c2cc(C(=O)Nc3cc(C)cc(C)c3)ccc2c1=O -6.59%
O=C(NCCOc1cccnc1)c1ccc(OC2CCN(Cc3ccccn3)CC2)cc1 -0.574%
CCN(CC)S(=O)(=O)c1ccc(C(=O)N=c2sc3cccc(OC)c3n2C)cc1 -7.05%
COc1cccc(-c2nc(S(=O)(=O)c3ccc(C)cc3)c(NCc3ccccc3)o2)c1 24.7%
COc1ccc(Cn2ccnc2SCC(=O)Nc2ccc3c(c2)OCO3)cc1 3.36%
COc1ccc(OC)c(CNC(=O)c2c3c(nc4ccccc24)C(=O)N(C2CCCCC2)C3)c1 18.9%
CC[C@@]12C(=O)N(c3ccccc3)C(=O)N1[C@H](c1ccc(Br)cc1)[C@@H]1C(=O)N(C(C)(C)C)C(=O)[C@@H]12 -1.44%
Cn1c(CC(=O)Nc2ccccc2)nnc1SCC(=O)c1ccccc1 -16.4%
O=C(CSc1ccccc1F)NC1CCS(=O)(=O)C1 (stereo not drawn) 2.27%
O=C(NCc1ccco1)c1nn2cccnc2c1Cl 15.7%
O=C1C=C(c2cc(C(F)(F)F)cc(C(F)(F)F)c2)C[C@@H](c2ccc3c(c2)OCO3)C1 -12.8%

Activity change, negative = inhibition, active:
O=C(CCSCc1ccccc1F)N1CCN(c2ccc(Cl)cc2)CC1 -33.3%
Cn1cc(CNC(=O)c2ccc(OC3CCN(Cc4ccccn4)CC3)cc2)cn1 -41.2%
O=C(CSc1ccc([N+](=O)[O-])cn1)Nc1ccc(N2CCOCC2)c(Cl)c1 -35.4%
CCn1nc(C)c(NC(=O)/C=C/c2ccc(OC)c(COc3ccc(Br)cc3)c2)c1C -39.8%
CCOc1ccc(C(=O)Nc2ccc(S(=O)(=O)NCC3CCCO3)cc2)cc1OCC (stereo not drawn) -38.2%
COc1ccc(C(=O)Nc2ccnn2C2CCN(Cc3ccncc3)CC2)cc1 -37.3%
[O-][n+]1c2c(nn1-c1ccc(Cl)c(Cl)c1)-c1nonc1CC2 -35.4%
COc1cc(Cl)ccc1OCc1cc(C(=O)N(C)CCc2c(C)n[nH]c2C)no1 -50%
Cc1ccc(NC2=C(Cl)C(=O)OC2OC(=O)c2ccccc2C)cc1 (stereo not drawn) -33.8%
COc1ccc(C(=O)NC2CC2)cc1OC1CCN(Cc2ccc(SC)cc2)CC1 -63.9%
COc1cccc(CNCCc2c[nH]c3ccccc23)c1OCc1ccccc1F -35.2%
COC(=O)CC1=NN(c2ccccc2)C(=O)C1 -33.1%
COc1ccc(C(=O)OCC(=O)Nc2ccc3[nH]c(=O)[nH]c3c2)c(OC)c1OC -37.4%
COc1ccc(NS(=O)(=O)c2ccc(Oc3c(C#N)cccc3C#N)cc2)cc1 -44.8%
Cc1ccc(NC(=O)C(C)OC(=O)Cc2c[nH]c3ccccc23)cc1S(=O)(=O)N1CCOCC1 (stereo not drawn) -47.8%
COc1cc([N+](=O)[O-])cc([N+](=O)[O-])c1NC(=O)N1CCOCC1 -32.7%
CN(C)c1ccc(/C=C/C(=O)c2ccc(O)cc2)cc1[N+](=O)[O-] -31.2%
